# Assay outcomes: PubChem, National Center for Advancing Translational Sciences (NCATS)
# Imprint erasure: qHTS Assay for Compounds that Induce Erasure of Genomic Imprints; mouse ES Peg3-LacZ reporter, beta-gal luminescence, 40 h; Potency, µM (highest dose often 60.7 µM), without a hit: at the highest dose activity change, positive = activation, most hits filed as activators; 110,000 compounds, 0.02% hits; AID 1948, 2009
#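 Readout: BetaGlo luminescence (5 min, room temp) for LacZ from the normally silent maternal Peg3 allele in female Peg3LacZ-Neo ES cells. Cells 300/well, 40 h, 37C, 5% CO2. Data normalized per plate to negative controls.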
# IkB sig inh: IkB Signaling | ABC-DLBCL IkBa-CBG/CBR dual luciferase ratio, 4 h; response scale: scaled: untreated 0%, proteasome inhibitor 100% | Potency, µM (highest dose often 57.1 µM), inactives show at the highest dose IkBa stabilization activation | 110,000 compounds, 0.04% hits; active = well fitted curve in the direction sought with a large enough effect in the signal ratio, not every such curve was filed as active; inconclusive = small, poorly fitted or top-dose-only effect, or a change in a side signal; the % refers to the signal ratio;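 also: the direction sought is a rising ratio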
#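 In this assay, an IκBα–CBG68 fusion accumulates when IKK-driven degradation is blocked; native CBR normalizes for cell number. OCI-Ly3 cells were treated 4 h with compound and doxycycline, then green and red light read after Chroma-Glo addition.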
# p53ts 32C kill: qHTS Screen for Compounds that Selectively Target Cancer Cells with p53 Mutations: Cytotoxicity of p53ts Cells at the Permissive Temperature. H1299-p53A138V at 32C, ATP luminescence viability, 24 h. Potency, µM (titrated, usually from 46.1 µM), for inactives: at the highest dose activity change, negative = cytotoxicity, actives largely listed as cytotoxic. 130,000 compounds, 0.93% hits. AID 924, 2007;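 also: 0% = DMSO and -100% = full killing by reference compound; nearly all actives have a fitted effect of over 55% in size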
#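 ATP-content luminescence (ATPlite) read-out after 24 h compound exposure at 32C in H1299-p53A138V cells (600/well). Tested up to 46 uM. Normalized to DMSO (0%) and 100 uM tamoxifen (100% killing); Hill-fit AC50.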
# p53ts 39C tox: qHTS Screen for Compounds that Selectively Target Cancer Cells with p53 Mutations: Cytotoxicity of p53ts Cells at the Nonpermissive Temperature | Potency, µM (highest dose often 46.1 µM), inactives show top-dose activity change, negative = cell killing, actives largely listed as cytotoxic | 130,000 compounds, 1.5% hits | H1299-p53A138V viability at 39C, ATP luminescence, 24 h; also: % is scaled to controls: 0 for no effect and ±100 for the full control effect; nearly all actives have a fitted effect of over 55% in size
# * = called active by the depositor; ? = inconclusive; nt = no result shown; ! = not confirmed by another sample; [ ] = remark or other dose. An excerpt weighted towards active compounds, which were near 1.7% of everything screened. Unless noted, calls follow the shape of the dose curve; as a rule, active = well fitted curve in the direction sought with a large enough effect; inconclusive = small, poorly fitted or top-dose-only effect, or another doubt; inactive = no such curve, though single readings can be large; an effect the other way counts as inactive or inconclusive. Potency is read from the fitted curve at half-maximal effect.
SMILES,Imprint erasure,IkB sig inh,p53ts 32C kill,p53ts 39C tox
Fc1ccc(-c2cn3cc(Cc4ccccc4Cl)sc3n2)cc1,26%[10.9 µM],?,7.9µM*,5µM*
O=C(COc1ccc(Cl)cc1Cl)NCc1ccncc1,-14%,1%,-4%,0%
O=C(NC1CCN(Cc2ccccc2)C1)c1ccc(Cc2nc3ccccc3[nH]2)cc1 (stereo unspecified),nt,nt,-4%,-3%
Cc1c(C)c2c(c(C)c1O)CCC(C)(COc1ccc(CC3SC(=O)NC3=O)cc1)O2 (stereo unspecified),-7%,nt,nt,nt
O=S(=O)(NCC(Nc1ccc(Cl)cc1)c1ccccc1)c1ccccc1 (stereo unspecified),-1%[10.9 µM],?,?,22µM*
O=S(=O)(Nc1cccc(-c2ccc(N3CCCC3)nn2)c1)c1ccc(F)cc1F,-11%[10.9 µM],1%,-17%,38%
COC(=O)CCN(c1ccccc1)C(CNS(=O)(=O)c1ccccc1)c1ccccc1 (stereo unspecified),-6%[10.9 µM],?,26%,-26%
Cc1ccc(NC(=O)CSc2nnc(NC(=O)NC3CCCCC3)s2)cc1,17%[10.9 µM],3%,-12%,?
Cc1cccc(OCC(=O)Nc2c(C)ccc3nsnc23)c1C,14%[10.9 µM],-5%,-6%,-12%
O=c1c(-c2ccc(O)cc2)coc2cc(O)cc(O)c12,-31%,?,10µM*!,?
CC(C)Nc1ncnc2c1cnn2-c1ccccc1,-41%,?,13µM*,?
CC1CCC2C(=O)OC(CO)CN2C1c1ccc(Br)cc1 (stereo unspecified),nt,nt,2%[9.22 µM],12%[9.22 µM]
COc1ccccc1N1CCN(c2nc(-c3ccccc3)cc(C(F)(F)F)n2)CC1,-8%,0%,-4%,18%
O=C1NCCCC2c3cc(O)c4ccccc4c3OC12N1CCCCC1 (stereo unspecified),-39%,?,6.3µM*,7.9µM*
Cc1ccc(C)c(NC(=O)c2nc(S(=O)(=O)Cc3ccc(F)cc3)ncc2Cl)c1,-34%[10.9 µM],?,?,4µM*
COc1ccc(-c2coc3ccc(O[C@@H]4O[C@@H](COC(C)=O)[C@@H](OC(C)=O)[C@@H](OC(C)=O)[C@H]4OC(C)=O)c(OC(C)=O)c3c2=O)cc1,nt,0%[11.4 µM],nt,nt
CCc1ccc(NC(=O)CSc2nc3n[nH]c(C)c3c(=N)n2-c2ccccc2C)cc1,-10%[10.9 µM],2%,-11%,10µM*
COc1ccc(OCc2ccc(C(=O)N3CCOCC3)cc2)cc1,nt,nt,-19%,9%
Cn1c(C(=O)NCCc2ccccc2)cc2sc(Cl)cc21,-22%[10.9 µM],5%,16µM*,13µM*
CC(C)(C)c1ccc(C(=O)NNc2ncnc3c2cnn3-c2ccccc2)cc1,-7%[10.9 µM],1%,-19%,?
O=C1O/C(=C\Br)CC[C@@H]1c1cccc2ccccc12,nt,5%,20µM*,20µM*
CO[C@@H]1COC(=O)[C@@H](CCSC)NC(=O)C/C=C\[C@@H](C)COC(=O)[C@H](C)NC(=O)C/C=C\[C@H]1C,nt,nt,1%[9.22 µM],-3%[9.22 µM]
COc1ccc(Nc2cc(C(=O)NCCCN3CCN(c4ccc(OC)cc4)CC3)c3ccccc3n2)cc1,-20%[10.9 µM],?,?,13µM*
CCOc1ccc(C2CC(=O)c3c([nH]c(C(=O)OCCOc4ccccc4)c3C)C2)cc1 (stereo unspecified),-22%[10.9 µM],-3%,?,?
O=C(NCCc1ccccc1Cl)c1ccc(Cn2c(=O)c3cccn3c3cccnc32)cc1,?,5%,10µM*,?
SMILES,Imprint erasure,IkB sig inh,p53ts 32C kill,p53ts 39C tox
Cc1nc2ccc(N)cc2s1,-14%,2%,-7%,17%
CN(c1ccccc1)S(=O)(=O)c1nnc(NC(=O)c2ccccc2)s1,-18%[10.9 µM],-1%,-23%,-17%
Oc1cccc(C(Nc2ccccn2)c2ccc3cccnc3c2O)c1Cl (stereo unspecified),-22%[10.9 µM],?,2%,7.9µM*
Cc1ccccc1Nc1c(-c2ccc(N3CCOCC3)cc2)nc2ccccn12,-10%[10.9 µM],?,1µM*,1µM*
COc1ccc2[nH]cc(CCNc3nc(-c4ccc(N(C)C)cc4)nc4ccccc34)c2c1,-42%,-7%[11.4 µM],10µM*,13µM*
c1ccc2c(c1)CCN(c1nc3cc4c(cc3s1)OCCO4)C2,-81%,?,1.6µM*,2µM*
Cc1ccc(NC(=O)CCCn2c(=O)c3cccn3c3cccnc32)c(C)c1,-6%[10.9 µM],-2%,9%,-7%
CCCOc1cccc(C2c3c(oc4ccc(F)cc4c3=O)C(=O)N2CCCN2CCOCC2)c1 (stereo unspecified),-8%[10.9 µM],1%,6%,33%
CC(C)CC(=O)Nc1c(C(=O)N2CCN(c3ccccc3)CC2)oc2ccccc12,13%[10.9 µM],?,-10%,17%
CC(C)COc1ccc(C(=O)Nc2onc3c2CCCC3)cc1,-27%[10.9 µM],-2%,?,16µM*
COc1ccccc1-c1cc(C(=O)Nc2c(C)nn(Cc3ccc(Cl)cc3)c2C)no1,-11%[10.9 µM],?,?,13µM*
CCC[C@@H]1C[C@@]1(CCC)C(NP(=O)(c1ccccc1)c1ccccc1)c1ccc(Cl)cc1 (stereo partly specified),-25%,nt,?,?
CCc1ccccc1N1CC(c2nc3ccccc3n2CCCOc2ccc(Cl)cc2)CC1=O (stereo unspecified),-13%[10.9 µM],?,?,20µM*
Cc1ccccc1NC(=O)Cn1c(=O)n(CCCCCC(=O)NCc2ccccc2Cl)c(=O)c2sccc21,15%[10.9 µM],22%,-27%,-22%
O=S(=O)(NCC(c1ccccc1)N1CCc2ccccc21)c1ccc(Cl)cc1 (stereo unspecified),-10%[10.9 µM],2%,17%,25µM*
COc1ccc(N2CCN(CCCNC(=O)c3cc(Nc4ccccc4OC)nc4ccccc34)CC2)cc1,-21%[10.9 µM],?,1%,?
COc1cccc(Nc2nc3cc(C)ccc3nc2NS(=O)(=O)c2ccc(Cl)cc2)c1,-17%[10.9 µM],2%,-2%,3%
O=C1OC2(c3cc(Br)c(O)c(Br)c3Oc3c2cc(Br)c(O)c3Br)c2c(Cl)c(Cl)c(Cl)c(Cl)c21,-1%,-9%,-4%[1.84 µM],3%
C=Cc1ccc(Cn2c(C(=O)O)c(CNCc3ccc(F)cc3)c3ccc(C)cc32)cc1,-10%[10.9 µM],?,-8%,?
Cc1ccc(C2=CC(c3ccccc3F)n3c(nc4ccccc43)N2)cc1C (stereo unspecified),-15%[10.9 µM],?,?,13µM*
CC1CCCN(c2ncnc3c2cnn3-c2ccc(F)cc2)C1 (stereo unspecified),-47%[10.9 µM],6%,2µM*,2µM*
[N-]=[N+]=Nc1nc2c(N)ncnc2n1C1OC(CO)C(O)C1O (stereo unspecified),-7%,nt,2µM*,2.5µM*
C=C1C(=O)O[C@H]2C[C@@]3(C)CCCC(=C)[C@@H]3C[C@H]12,nt,4%[11.4 µM],nt,nt
Cc1ccc(C2=CC(c3ccccc3C)n3c(nc4ccccc43)N2)cc1 (stereo unspecified),-20%[10.9 µM],?,?,5µM*
O=S(=O)(Nc1cccc(-c2ccc(N3CCCCC3)nn2)c1)c1ccc(F)cc1F,-18%[10.9 µM],-2%,13µM*,?
